Measured values published in PubChem BioAssay (EPA / NIEHS).
Active and inactive are the calls of the source. Rule for the calls: active = hit-call score of the fitted dose curve at least 0.9, where 1 is the maximum; inactive = score below 0.9.

What was measured:
[1] = read-out: Vascular cell adhesion molecule 1 (VCAM1), VCAM1 (gene 7412); assay: BSK_hDFCGF_VCAM1: BioMAP Diversity Plus: hDFCGF Assay for Vascular cell adhesion molecule 1 (VCAM1) Biomarker Activity (AID 2283065); details: primary human foreskin fibroblasts; actives raise or lower the signal;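 for AC50: VCAM-1 protein level quantified by ELISA after 24 h chemical exposure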
Summary of the method: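 Measured after 24 h chemical treatment of primary human skin fibroblasts, VCAM-1 was detected by ELISA and concentration-response analysed in both directions versus DMSO vehicle.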

[2] = read-out: Plasminogen activator inhibitor-1 (PAI1), SERPINE1 (gene 5054); assay: BSK_hDFCGF_PAI1: BioMAP Diversity Plus: hDFCGF Assay for Plasminogen activator inhibitor-1 (PAI1) Biomarker Activity (AID 2283066); details: primary human foreskin fibroblasts; actives raise or lower the signal
Summary of the method: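 ELISA readout of PAI-1 from primary human skin fibroblast cultures, 24 h after compound addition. Gain or loss of signal was fitted bidirectionally against DMSO baseline.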

[3] = read-out: Intercellular Adhesion Molecule 1 (ICAM1), ICAM1 (gene 3383); assay: BSK_KF3CT_ICAM1: BioMAP Diversity Plus: KF3CT Assay for Intercellular Adhesion Molecule 1 (ICAM1) Biomarker Activity (AID 2283067); details: primary human keratinocytes with fibroblasts; actives raise or lower the signal
Summary of the method: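 Bidirectional curve fitting against a DMSO baseline was applied to ICAM-1 ELISA signal from primary human skin co-cultures harvested 24 h after treatment, with SRB staining of parallel wells for overt cytotoxicity.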

[4] = read-out: Interferon-gamma inducible Protein 10 (IP10), CXCL10 (gene 3627); assay: BSK_KF3CT_IP10: BioMAP Diversity Plus: KF3CT Assay for Interferon-gamma inducible Protein 10 (IP10) Biomarker Activity (AID 2283068); details: primary human keratinocytes with fibroblasts; actives raise or lower the signal
Summary of the method: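 Signal is secreted/surface IP-10 by ELISA in a human primary skin co-culture of keratinocytes and foreskin fibroblasts, taken 24 h post-dosing; DMSO served as negative control.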

[5] = BSK_KF3CT_SRB: Viability Assessment in the BioMAP Diversity Plus: KF3CT Assay (AID 2283069); details: primary human keratinocytes with fibroblasts;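 note: total protein by sulforhodamine B staining as a cytotoxicity measure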
Summary of the method: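 Cytotoxicity was gauged by SRB staining (0.1% SRB, 10% TCA fixation, 560 nm) of parallel cultures at 24 h. The cells were primary human skin keratinocytes co-cultured with fibroblasts, and activity was fitted in both directions against DMSO.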

[6] = read-out: Interleukin-1 alpha (IL1a), IL1A (gene 3552); assay: BSK_KF3CT_IL1a: BioMAP Diversity Plus: KF3CT Assay for Interleukin-1 alpha (IL1a) Biomarker Activity (AID 2283070); details: primary human keratinocytes with fibroblasts; actives raise or lower the signal
Summary of the method: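 IL-1a was detected by ELISA 24 h after chemical treatment of a co-culture of human skin keratinocytes and foreskin fibroblasts. Gain or loss of signal was fitted against the DMSO baseline.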

[7] = read-out: TIMP metallopeptidase inhibitor 2 (TIMP2), TIMP2 (gene 7077); assay: BSK_KF3CT_TIMP2: BioMAP Diversity Plus: KF3CT Assay for TIMP metallopeptidase inhibitor 2 (TIMP2) Biomarker Activity (AID 2283071); details: primary human keratinocytes with fibroblasts; actives raise or lower the signal
Summary of the method: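 ELISA readout of TIMP-2 in keratinocyte plus foreskin fibroblast co-cultures (human skin primary cells), 24 h post-dose. Gain or loss of signal fitted relative to DMSO.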

[8] = read-out: Transforming growth factor beta 1 (TGFb1), TGFB1 (gene 7040); assay: BSK_KF3CT_TGFb1: BioMAP Diversity Plus: KF3CT Assay for Transforming growth factor beta 1 (TGFb1) Biomarker Activity (AID 2283072); details: primary human keratinocytes with fibroblasts; actives raise or lower the signal
Summary of the method: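 Read-out: ELISA for TGF-b1 in keratinocyte/foreskin fibroblast human skin co-culture, 24 h after dosing; bidirectional curve fit vs DMSO baseline; gain or loss of signal scored.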

[9] = read-out: C-C motif chemokine 2 (Homo sapiens) (UniProt P13500); assay: BSK_KF3CT_MCP1: BioMAP Diversity Plus: KF3CT Assay for Monocyte Chemoattractant Protein 1 (MCP1/CCL2) Biomarker Activity (AID 2283073); details: primary human keratinocytes with fibroblasts; actives raise or lower the signal
Summary of the method: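 Biomarker MCP-1 is measured by ELISA in primary human keratinocytes co-cultured with foreskin fibroblasts, 24 h after chemical treatment; DMSO serves as the negative control and activity baseline.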

[10] = read-out: Matrix Metallopeptidase 9 (MMP9), MMP9 (gene 4318); assay: BSK_KF3CT_MMP9: BioMAP Diversity Plus: KF3CT Assay for Matrix Metallopeptidase 9 (MMP9) Biomarker Activity (AID 2283074); details: primary human keratinocytes with fibroblasts; actives raise or lower the signal;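 for AC50: MMP9 protein level quantified by ELISA in the co-culture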
Summary of the method: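 MMP-9 quantified by ELISA after 24 h chemical treatment of primary human skin keratinocyte/fibroblast co-cultures; gain or loss fitted against DMSO, with parallel SRB staining (0.1% SRB, 560 nm) for overt cytotoxicity.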

[11] = read-out: urokinase plasminogen activator (uPA), PLAU (gene 5328); assay: BSK_KF3CT_uPA: BioMAP Diversity Plus: KF3CT Assay for urokinase plasminogen activator (uPA) Biomarker Activity (AID 2283075); details: primary human keratinocytes with fibroblasts; actives raise or lower the signal
Summary of the method: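 ELISA read-out of uPA 24 h after dosing human skin keratinocytes co-cultured with foreskin fibroblasts. Signal change fitted both ways relative to DMSO; sulforhodamine B on parallel cultures marks overt cytotoxicity.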

CD40, CD40 (gene 958) = assay: BSK_LPS_CD40: BioMAP Diversity Plus: LPS Assay for CD40 Biomarker Activity (AID 2283076); details: primary human HUVEC with PBMC; actives raise or lower the signal
Summary of the method: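 Using a multiplexed primary human co-culture (umbilical vein endothelium plus PBMC), CD40 was read by ELISA 24 h after dosing, with cytotoxicity tracked by sulforhodamine B staining of parallel cultures and activity fitted bidirectionally versus DMSO.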

[12] = BSK_LPS_SRB: Viability Assessment in the BioMAP Diversity Plus: LPS Assay (AID 2283079); details: primary human HUVEC with PBMC;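 note: total protein by sulforhodamine B absorbance as a cytotoxicity measure; measured one day after compound addition; fitted in both directions against DMSO so loss or gain of signal counts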
Summary of the method: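 Cytotoxicity endpoint in human endothelial–PBMC co-culture: 24 h exposure, then SRB (0.1%) staining, 560 nm read.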

[13] = read-out: Interleukin-1 alpha (IL1a), IL1A (gene 3552); assay: BSK_LPS_IL1a: BioMAP Diversity Plus: LPS Assay for Interleukin-1 alpha (IL1a) Biomarker Activity (AID 2283080); details: primary human HUVEC with PBMC; actives raise or lower the signal
Summary of the method: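 Primary human HUVEC and PBMC co-culture stimulated with LPS is dosed and harvested at 24 h. Both increases and decreases in ELISA-measured IL-1a are scored relative to DMSO.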

[14] = read-out: Monocyte Chemoattractant Protein-1 (MCP1), CCL2 (gene 6347); assay: BSK_LPS_MCP1: BioMAP Diversity Plus: LPS Assay for Monocyte Chemoattractant Protein-1 (MCP1) Biomarker Activity (AID 2283081); details: primary human HUVEC with PBMC; actives raise or lower the signal;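 for AC50: secreted MCP-1 protein quantified by ELISA in culture supernatant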
Summary of the method: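 Values derive from bidirectional fitting against DMSO of ELISA-measured MCP-1 in a human primary endothelial and mononuclear cell co-culture, 24 h after chemical addition under LPS activation.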

[15] = BSK_LPS_PGE2: BioMAP Diversity Plus: LPS Assay for Prostaglandin E2 (PGE2) Biomarker Activity (AID 2283082); details: primary human HUVEC with PBMC; actives raise or lower the signal;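 for AC50: secreted prostaglandin E2 measured by ELISA in LPS-stimulated co-culture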
Summary of the method: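 ELISA read-out of PGE2 from human umbilical vein endothelial cells co-cultured with peripheral blood mononuclear cells under LPS, 24 h post-dose. Gain or loss of signal scored relative to DMSO baseline.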

[16] = read-out: Macrophage colony-stimulating factor (MCSF), CSF1 (gene 1435); assay: BSK_LPS_MCSF: BioMAP Diversity Plus: LPS Assay for Macrophage colony-stimulating factor (MCSF) Biomarker Activity (AID 2283083); details: primary human HUVEC with PBMC; actives raise or lower the signal
Summary of the method: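 Bidirectional fit versus DMSO of ELISA-measured M-CSF in co-cultured human umbilical vein endothelial cells and PBMC, sampled 24 h after dosing.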

[17] = read-out: Tissue Factor, F3 (gene 2152); assay: BSK_LPS_TissueFactor: BioMAP Diversity Plus: LPS Assay for Tissue Factor Biomarker Activity (AID 2283084); details: primary human HUVEC with PBMC; actives raise or lower the signal
Summary of the method: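 Read-out: CD142 ELISA, 24 h. System: LPS-driven human endothelial/PBMC co-culture. Analysis: up- or down-signal fitted against DMSO.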

[18] = read-out: E-selectin (Homo sapiens) (UniProt P16581); assay: BSK_LPS_Eselectin: BioMAP Diversity Plus: LPS Assay for Eselectin Biomarker Activity (AID 2283077); details: primary human HUVEC with PBMC; actives raise or lower the signal
Summary of the method: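 Dose chemical onto LPS-driven HUVEC/PBMC co-culture; after 24 h, run ELISA for E-selectin; fit up- and down-going responses relative to DMSO control.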

[19] = read-out: Interleukin-8 (IL8), CXCL8 (gene 3576); assay: BSK_LPS_IL8: BioMAP Diversity Plus: LPS Assay for Interleukin-8 (IL8) Biomarker Activity (AID 2283078); details: primary human HUVEC with PBMC; actives raise or lower the signal
Summary of the method: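 In this LPS system, chemical-treated human umbilical vein endothelium/PBMC co-cultures were harvested at 24 h for IL-8 ELISA.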

Measured: AC50

Chain of E-selectin (Homo sapiens) (P16581 whole entry, looked up): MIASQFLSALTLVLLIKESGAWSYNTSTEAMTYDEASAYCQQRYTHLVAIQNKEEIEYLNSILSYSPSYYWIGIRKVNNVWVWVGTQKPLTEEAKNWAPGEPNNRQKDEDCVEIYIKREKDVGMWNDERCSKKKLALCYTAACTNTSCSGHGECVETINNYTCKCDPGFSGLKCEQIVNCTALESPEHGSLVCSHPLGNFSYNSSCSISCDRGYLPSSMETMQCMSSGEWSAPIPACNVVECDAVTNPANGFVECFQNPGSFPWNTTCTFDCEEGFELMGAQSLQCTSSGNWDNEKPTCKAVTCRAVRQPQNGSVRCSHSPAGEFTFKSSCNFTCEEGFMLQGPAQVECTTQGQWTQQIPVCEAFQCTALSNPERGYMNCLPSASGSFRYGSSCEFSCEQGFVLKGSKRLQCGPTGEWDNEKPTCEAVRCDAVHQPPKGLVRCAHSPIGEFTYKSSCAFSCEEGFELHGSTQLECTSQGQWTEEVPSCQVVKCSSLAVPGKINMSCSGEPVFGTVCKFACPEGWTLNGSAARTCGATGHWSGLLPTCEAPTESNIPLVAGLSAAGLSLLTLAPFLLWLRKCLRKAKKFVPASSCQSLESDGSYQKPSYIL

O=C(OC1CCCCC1)c1ccccc1C(=O)OC1CCCCC1
active: [1] 6.34 µM | [2] 12.3 µM | [6] 15.3 µM | [7] 20.9 µM | [8] 2.62 µM | [10] 9.72 µM | CD40, CD40 (gene 958) 15.5 µM | [12] 20.9 µM | [13] 20.9 µM | [14] 27.9 µM | [16] 14.6 µM | [17] 20.9 µM
inactive: [3] | [4] | [5] | [9] | [11] | [15]

Oc1cccc2cccnc12
active: [1] 1.03 µM | [2] 0.331 µM | [3] 2.14 µM | [4] 2.55 µM | [5] 2.78 µM | [6] 2.13 µM | [7] 3.68 µM | [8] 2.35 µM | [9] 2 µM | [11] 2.74 µM
inactive: CD40, CD40 (gene 958) | [18] | [19] | [12] | [13] | [14] | [16] | [17]

Nc1ncc([N+](=O)[O-])s1
not listed: [15] | [18] | [19]
inactive: all other assays above

O=[N+]([O-])c1ccc(O)c([N+](=O)[O-])c1
inactive: all assays above

CCCCC(CC)CO[N+](=O)[O-] (stereo unspecified)
active: [3] 30.9 µM | [4] 30.2 µM | [5] 36.4 µM | [7] 31.7 µM | [9] 30.4 µM | [10] 34.7 µM | [11] 35.3 µM
not listed: [15] | [18]
inactive: all other assays above

COc1cc(OC)nc(NC(=O)NS(=O)(=O)c2ncccc2C(=O)N(C)C)n1
not listed: [19]
inactive: all other assays above

C(=NC1CCCCC1)=NC1CCCCC1
inactive: [15]
active: [1] 10.7 µM | [2] 20 µM | [3] 20 µM | [4] 14.9 µM | [5] 15 µM | [6] 17.2 µM | [7] 20 µM | [8] 9.13 µM | [9] 29.4 µM | [10] 12.6 µM | [11] 28.8 µM | CD40, CD40 (gene 958) 27.4 µM | [19] 30.9 µM | [12] 32.8 µM | [13] 29.4 µM | [14] 30 µM | [16] 20 µM | [17] 34.8 µM

CC(C)(C)c1cc(O)ccc1O
active: [1] 3.31 µM | [2] 5.24 µM | [3] 30.8 µM | [4] 30.1 µM | [5] 29.9 µM | [6] 28.3 µM | [7] 20 µM | [8] 20 µM | [9] 36 µM | [10] 29.5 µM | [11] 31.3 µM | CD40, CD40 (gene 958) 5.75 µM | [19] 13.1 µM | [12] 28.5 µM | [13] 14.5 µM | [14] 13 µM | [16] 12.1 µM | [17] 20 µM

CCOP(=S)(OCC)SCSP(=S)(OCC)OCC
active: [16] 2.72 µM
not listed: [10]
inactive: all other assays above

C=CC(=O)OCCCCCC(C)C
not listed: [10] | [15] | [18]
inactive: all other assays above

COP(=S)(OC)Oc1ccc(Sc2ccc(OP(=S)(OC)OC)cc2)cc1
active: [2] 0.382 µM | [4] 20 µM | CD40, CD40 (gene 958) 20 µM | [12] 13.7 µM | [13] 31 µM | [14] 12.5 µM | [15] 9.58 µM | [16] 20 µM
not listed: [10] | [18] | [19]
inactive: all other assays above

O=Cc1cccc(Oc2ccccc2)c1
not listed: [10] | [15] | [18] | [19]
inactive: all other assays above
